Screens as filed in PubChem.
Rows were chosen to be rich in hits. Some 1.6% of all compounds tested hit in one or more screens of this group.
KCNQ2 pot: potentiators of rat KCNQ2 potassium channel. CHO-K1 KCNQ2, FluxOR thallium flux fluorescence; hits give high values. B-score at 10 µM. 0.54% of 310,000 active. AID 2239, 2010;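 active means fluorescence ratio B-score at least 3 SD of library B-scores, with initial fluorescence B-score within 3 of them, cut at about 5.3 in these data; same plate scores as AID 2156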;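 further: B-score of peak minus minimum over baseline fluorescence ratio after K+ and Tl+ stimulus; positive B-score means potentiation of KCNQ2 with more thallium influx and brighter signal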
Target sequence (O88943 whole entry, looked up): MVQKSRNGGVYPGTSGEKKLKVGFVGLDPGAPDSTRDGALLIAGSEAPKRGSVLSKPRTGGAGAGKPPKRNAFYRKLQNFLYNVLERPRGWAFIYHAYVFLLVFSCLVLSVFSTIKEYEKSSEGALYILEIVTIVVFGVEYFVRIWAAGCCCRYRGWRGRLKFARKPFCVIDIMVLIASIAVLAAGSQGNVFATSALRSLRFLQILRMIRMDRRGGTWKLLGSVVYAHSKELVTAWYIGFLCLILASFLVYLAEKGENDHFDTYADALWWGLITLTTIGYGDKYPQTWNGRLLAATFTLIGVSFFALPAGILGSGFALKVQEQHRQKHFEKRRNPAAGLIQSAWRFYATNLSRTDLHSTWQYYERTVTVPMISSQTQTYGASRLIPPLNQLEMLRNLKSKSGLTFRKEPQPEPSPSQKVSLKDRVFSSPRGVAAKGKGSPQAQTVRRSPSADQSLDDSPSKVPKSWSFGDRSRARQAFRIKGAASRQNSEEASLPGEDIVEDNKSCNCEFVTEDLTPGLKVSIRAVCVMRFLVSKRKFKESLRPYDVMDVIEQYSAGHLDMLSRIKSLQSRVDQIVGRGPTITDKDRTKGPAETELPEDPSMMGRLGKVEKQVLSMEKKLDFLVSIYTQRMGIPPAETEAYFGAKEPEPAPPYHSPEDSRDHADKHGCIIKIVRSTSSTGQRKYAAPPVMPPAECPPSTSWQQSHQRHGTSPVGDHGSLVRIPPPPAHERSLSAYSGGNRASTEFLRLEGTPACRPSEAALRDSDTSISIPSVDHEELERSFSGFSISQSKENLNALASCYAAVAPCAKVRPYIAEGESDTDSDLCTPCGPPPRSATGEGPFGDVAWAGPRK
KCNQ2 inh: rat KCNQ2 potassium channel inhibitors, primary screen, cell-based, CHO-K1, FluxOR thallium flux, B-score. B-score at 10 µM. AID 2156, 2009. 1.1% of 310,000 active. Potassium voltage-gated channel subfamily KQT member 2 (Rattus norvegicus), O88943. 20 min; hits give low values;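 active means fluorescence ratio B-score at most minus 3 library SDs, with starting brightness B-score within 2 library SDs, cut at about -5.5 in these data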
KCNQ2 inh conf: rat KCNQ2 potassium channel inhibitors, confirmation, cell-based, thallium flux; shares compounds with KCNQ2 inh; KCNQ2-expressing cells, inhibition; hits give low values; activity change, negative = inhibition, % at 10 µM; 57% of 1,000 active; AID 493025, 2011
KCNQ1 spec: human KCNQ1 channel inhibition, counter-screen for KCNQ2 inhibitor project, cell-based, FluxOR thallium flux | shares compounds with KCNQ2 inh | KCNQ1-expressing cells, FluxOR thallium flux fluorescence; hits give low values | activity change, negative = inhibition, % at 10 µM | 15% of 1,000 active;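 active means activity change at least 3 SD of negative controls below their mean in both duplicate wells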;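 further: CHO cells stably transfected with KCNQ1 and depolarized by potassium stimulus; peak minus minimum fluorescence over baseline after thallium addition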
CHO Tl ctr: thallium flux change in parental CHO cells, counter-screen for KCNQ2 inhibitor project; hits give low values; activity change, % at 10 µM; AID 493029, 2011; 14% of 1,000 active; shares compounds with KCNQ2 inh
Hits are given with their value. Unless noted, how the calls were made is not given here.

What do the screens show for `C=CCNC(=S)Nc1sc2c(c1C(=O)OCC)CC(C)(CC)OC2` (stereo not given)?
KCNQ2 pot: 9.92; KCNQ2 inh: inactive

Results for CCCN(CCC)c1nc(-c2ccccn2)nc2ccccc12 ?
KCNQ2 inh: inactive

Results for Cc1ccc(S(=O)(=O)/C(C#N)=C/c2c(N3CCC(C(N)=O)CC3)nc3ccccn3c2=O)cc1 ?
KCNQ2 pot: inactive; KCNQ2 inh: inactive

How did COc1ccc(CNC(=O)COC(=O)c2ccc(OCc3c(C)noc3C)cc2)cc1OC do in these assays?
KCNQ2 pot: inactive; KCNQ2 inh: inactive

What do the screens show for `O=C(CSc1cccc[n+]1[O-])Nc1ccc(N2CCOCC2)cc1`?
KCNQ2 pot: inactive; KCNQ2 inh: inactive

How did C/C(=N\Nc1nncc2ccccc12)c1ccc(O)cc1 do in these assays?
KCNQ2 pot: inactive; KCNQ2 inh: inactive

Results for CCN1CCN(C(=O)CN(CC)S(=O)(=O)c2ccc3ccccc3c2)CC1 ?
KCNQ2 pot: inactive; KCNQ2 inh: inactive

How did CCCC[C@H]1COCCS(=O)(=O)N1Cc1cccc([N+](=O)[O-])c1 do in these assays?
KCNQ2 pot: inactive; KCNQ2 inh: inactive

Results for Cc1ccc(S(=O)(=O)Nc2ccc(N=Nc3ccc(O)cc3)cc2)cc1 ?
KCNQ2 pot: inactive; KCNQ2 inh: -8.69; KCNQ2 inh conf: inactive; KCNQ1 spec: inactive; CHO Tl ctr: inactive

How did CSc1ccc(S(=O)(=O)NCc2ccccc2)cc1 do in these assays?
KCNQ2 inh: inactive

Results for COc1cccc2c1cc1c(=O)n(CC(=O)N3CCC(C)CC3)nc(C)n12 ?
KCNQ2 inh: inactive

What do the screens show for `COc1ccc(CCNC(=O)c2ccc3c(c2)N(Cc2ccc(F)cc2)CCS3)c(OC)c1`?
KCNQ2 pot: inactive; KCNQ2 inh: -8.1; KCNQ2 inh conf: inactive; KCNQ1 spec: inactive; CHO Tl ctr: inactive

What do the screens show for `Oc1ccc(NCc2cccc(OCc3ccccc3)c2)cc1`?
KCNQ2 inh: inactive

How did CCN1CCN(S(=O)(=O)c2ccc(Cl)c(C(=O)N(C)Cc3cccc(Cl)c3Cl)c2)CC1 do in these assays?
KCNQ2 pot: inactive; KCNQ2 inh: -6.9; KCNQ2 inh conf: inactive; KCNQ1 spec: inactive; CHO Tl ctr: inactive

What do the screens show for `O=c1c(Cc2ccc(F)cc2)c(O)ccn1CCCn1ccnc1`?
KCNQ2 inh: inactive

What do the screens show for `CCN1CCc2nc3ccccc3c(C(=O)Nc3ccc(F)cc3)c2C1`?
KCNQ2 pot: inactive; KCNQ2 inh: -9.4; KCNQ2 inh conf: inactive; KCNQ1 spec: inactive; CHO Tl ctr: inactive

How did CCN1CCN(CCNC(=O)c2ccc(/C=C3/Sc4ccccc4N(Cc4ccccc4C)C3=O)cc2)CC1 do in these assays?
KCNQ2 pot: inactive; KCNQ2 inh: -13; KCNQ2 inh conf: inactive; KCNQ1 spec: inactive; CHO Tl ctr: inactive

Results for Cc1cccc(NC(=S)NCCc2ccc3c(c2)OCCO3)c1C ?
KCNQ2 inh: inactive

How did O=C(CSc1nccc(=O)[nH]1)Nc1cccc2ccccc12 do in these assays?
KCNQ2 inh: inactive

Results for CC(=O)OCC1=C(C(=O)O)N2C(=O)C(NC(=O)CCn3nc(C(F)(F)F)c(Br)c3C3CC3)C2SC1 (stereo not given) ?
KCNQ2 pot: inactive; KCNQ2 inh: inactive

How did COCc1nc2ccccc2n1CCc1ccccc1 do in these assays?
KCNQ2 inh: inactive

What do the screens show for `COc1cccc(Oc2ccc(C(F)(F)F)cc2NC(=O)C2=COCCO2)c1`?
KCNQ2 pot: inactive; KCNQ2 inh: -7.5; KCNQ2 inh conf: inactive; KCNQ1 spec: inactive; CHO Tl ctr: inactive

What do the screens show for `CCc1ccc(NC(=O)CN2C(=O)C(=O)N(Cc3ccccc3)C2=O)cc1`?
KCNQ2 pot: inactive; KCNQ2 inh: inactive

What do the screens show for `O=S(=O)(/N=C(\Sc1ccccc1)c1ccccc1)c1ccc(Cl)cc1`?
KCNQ2 pot: inactive; KCNQ2 inh: -6.9; KCNQ2 inh conf: inactive; KCNQ1 spec: inactive; CHO Tl ctr: inactive

What do the screens show for `COc1ccccc1N1CCN(C(=O)c2cccc(N3C(=O)NC4CC3(C)Oc3ccccc34)c2)CC1` (stereo not given)?
KCNQ2 pot: inactive; KCNQ2 inh: -7.7; KCNQ2 inh conf: inactive; KCNQ1 spec: inactive; CHO Tl ctr: inactive

How did O/N=C/c1cc(Br)cc(Br)c1OCc1ccccc1 do in these assays?
KCNQ2 pot: inactive; KCNQ2 inh: -5.58

How did CCc1ccc(S(=O)(=O)N2CCN(C(=O)C3CCN(C(C)=O)CC3)CC2)cc1 do in these assays?
KCNQ2 pot: inactive; KCNQ2 inh: inactive

Results for CCOc1cc(C(=O)NCCC(=O)N2CCC3(CC2)NCCc2[nH]cnc23)cc(OCC)c1OCC ?
KCNQ2 inh: inactive

How did Cc1ccc(C)c(NC(=O)c2sc(Cl)nc2-c2ccccc2)c1 do in these assays?
KCNQ2 pot: inactive; KCNQ2 inh: -8; KCNQ2 inh conf: inactive; KCNQ1 spec: inactive; CHO Tl ctr: inactive

Results for Cc1ccc(N(C(=O)Nc2ccccc2)C2=NCCC2)cc1 ?
KCNQ2 inh: inactive

What do the screens show for `CCOC(=O)[C@H]1NN=C(C(=O)OC)[C@@H]1c1ccccc1`?
KCNQ2 pot: inactive; KCNQ2 inh: inactive

What do the screens show for `COc1ccc(/C=N/NC(=O)c2ccc[nH]2)cc1`?
KCNQ2 pot: inactive; KCNQ2 inh: -6.1

Results for COc1ccc(CN(Cc2ccccn2)C(=O)CN2C(=O)COc3ccccc32)cc1 ?
KCNQ2 pot: inactive; KCNQ2 inh: inactive

How did CCc1ccccc1NC(=O)C1CCCN(S(=O)(=O)c2ccc3c(c2)CC(C)N3C(C)=O)C1 (stereo not given) do in these assays?
KCNQ2 inh: inactive

Results for Cc1cc(Nc2ccc(C)c(Br)c2)n2nc(C)nc2n1 ?
KCNQ2 pot: inactive; KCNQ2 inh: inactive

What do the screens show for `Cc1ccc(C)c(N=C2CCCN2Cc2ccccc2)c1C#N`?
KCNQ2 pot: inactive; KCNQ2 inh: -7.3; KCNQ2 inh conf: inactive; KCNQ1 spec: inactive; CHO Tl ctr: inactive

How did Cc1ccc2oc(C(=O)N(Cc3ccc(N(C)C)cc3)CC3CCCO3)c(C)c2c1 (stereo not given) do in these assays?
KCNQ2 inh: inactive

What do the screens show for `Cc1ccc2c(c1)N(CC(=O)NCCCN1CCOCC1)C(=O)C(C(C)C)O2` (stereo not given)?
KCNQ2 pot: inactive; KCNQ2 inh: inactive

Results for CCOc1ccc2oc(C(=O)N3CCN(c4ccccc4OCC)CC3)c(C)c2c1 ?
KCNQ2 pot: inactive; KCNQ2 inh: -9.78; KCNQ2 inh conf: inactive; KCNQ1 spec: inactive; CHO Tl ctr: inactive

What do the screens show for `Cc1ccc(C(c2nnnn2C2CCCCC2)N2CCc3ccccc32)cc1` (stereo not given)?
KCNQ2 pot: inactive; KCNQ2 inh: -5.56

What do the screens show for `COc1cc2c(cc1NC(=O)COC(=O)/C=C/c1ccc([N+](=O)[O-])cc1)oc1ccccc12`?
KCNQ2 inh: inactive

What do the screens show for `COc1cccc(OC)c1OCc1cc(C2C3CCCC=C3C(C#N)=C(N)C2(C#N)C#N)c(C)cc1C` (stereo not given)?
KCNQ2 pot: inactive; KCNQ2 inh: -11; KCNQ2 inh conf: inactive; KCNQ1 spec: inactive; CHO Tl ctr: inactive

How did CCN(CC(=O)Nc1c(F)cccc1F)C(=O)CCNC(=O)c1ccc([N+](=O)[O-])cc1 do in these assays?
KCNQ2 inh: inactive

How did CNC(=S)N1CCc2cc(OC)c(OC)cc2C1 do in these assays?
KCNQ2 inh: inactive
